Records with an inconclusive call do not appear. The source made the active and inactive calls. The calls were made as follows, unless noted: active = hit-call score of the fitted dose curve at least 0.9, where 1 is the maximum; inconclusive = response in the unintended direction; inactive = score below 0.9. Starred links: 1 amine or outer side, 2 acyl side, 3 side chain; linkers in the order of their positions; H or OH if unused. Positions of bridges follow the written chain, without caps; N, C: chain ends. Non-standard residues stand in square brackets, D forms with d. Residues, ends and D or L forms follow the SMILES beside them. Adda = CO[C@@H](Cc1ccccc1)[C@@H](C)/C=C(C)/C=C/[C@H](N[*:1])[C@H](C)C(=O)[*:2]; dAsp(3S-Me) = C[C@H](C(=O)[*:3])[C@@H](N[*:1])C(=O)[*:2]; d(γGlu) = O=C(O)[C@@H](CCC(=O)[*:2])N[*:1]; NMeDha = C=C(NC)C(=O)O
Legend:
[1] = CCTE_Harrill_HTTr_Apoptosis_MCF7: CCTE's 6-hour Apoptosis Assessment for the High-Throughput Transcriptomics (HTTr) Platform, in MCF-7 cells cultured in DMEM + 10% fetal bovine serum, Harrill Lab (AID 2284011; active = hit-call score of the fitted dose curve at least 0.9, where 1 is the maximum; inactive = score below 0.9)
Method in brief: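 Read-out: CellEvent Caspase 3/7 Green signal by high content imaging, gain-of-signal indicating apoptosis. MCF-7 cells, DMEM + 10% FBS, eight-point dilution series, 6 h exposure. Curves fitted bidirectionally relative to DMSO negative control.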

[2] = UKN5_HCS_SBAD2_cell_viability: Viability Assessment in the University of Konstanz (UKN) Leist Lab Neurite Outgrowth Assay in human iPSC-derived immature Dorsal Root Ganglia Neurons (UKN5) (AID 2284056; active = hit-call score of the fitted dose curve at least 0.9, where 1 is the maximum; inactive = score below 0.9)
Method in brief: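 iPSC-derived immature peripheral neurons (SBAD2) seeded on Matrigel with CHIR99021, SU5402 and DAPT, dosed 1 h later for 24 h. Viability from Hoechst H-33342 and calcein-AM live staining, high-content imaging; bidirectional fit versus DMSO.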

[3] = UKN5_HCS_SBAD2_neurite_outgrowth: University of Konstanz (UKN) Leist Lab Neurite Outgrowth Assay in human iPSC-derived immature Dorsal Root Ganglia Neurons (UKN5) (AID 2284070; active = hit-call score of the fitted dose curve at least 0.9, where 1 is the maximum; inactive = score below 0.9); details: actives raise or lower the signal
Method in brief: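 Neurite area from calcein-AM high-content images after 24 h exposure (staining included), with H-33342 for viability, fitted both directions against DMSO. Cells: thawed immature SBAD2 peripheral neurons, 100.000 cells/cm2, with CHIR99021, SU5402, DAPT; dosing 1 h after seeding.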

[4] = UKN4_HCS_LUHMES_neurite_outgrowth: University of Konstanz (UKN) Leist Lab Neurite Outgrowth Assay in human LUHMES cells (UKN4) (AID 2284206; active = hit-call score of the fitted dose curve at least 0.9, where 1 is the maximum; inactive = score below 0.9); details: actives raise or lower the signal
Method in brief: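 After 24 h compound treatment beginning shortly after replating of 2-day-differentiated LUHMES cells, calcein-AM and H-33342 live staining allowed high-content imaging of neurite area and viability. Fitted bidirectionally against DMSO.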

[5] = IUF_NPC5_oligodendrocyte_differentiation_120hr: Leibniz Research Institute for Environmental Medicine (IUF) 120-hour Oligodendrocyte Differentiation Assay (NPC5) (AID 2284304);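 also: primary human fetal neural progenitor spheres plated to migrate and differentiate; share of O4-positive cells among Hoechst nuclei found by CNN image analysis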
Method in brief: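 hNPC spheres, fetal cortex GW 16-19; PDL/laminin, DMEM:F12 3:1 + 1% N2, 37C/5% CO2; 7 concentrations + solvent control, 5 d exposure, half-change day 3. Readout: %O4+ of Hoechst+ nuclei in migration area, CNN classification; DMSO baseline.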

[6] = IUF_NPC4_neurite_area_120hr: Leibniz Research Institute for Environmental Medicine (IUF) 120-hour Neuronal Morphology Assay for Neurite Area (NPC4) (AID 2284305)
Method in brief: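 Endpoint at 120 h: automated imaging of TUBB3/Hoechst-stained differentiating human neural progenitor spheres, neurite area per neuron from skeletonization. DMSO solvent control, not above 0.1%, set the baseline; medium was half-replaced on day 3.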

[7] = CCTE_Harrill_HTTr_CellCount_MCF7: CCTE's Cell Proliferation Assessment for the High-Throughput Transcriptomics (HTTr) Platform, Harrill Lab (AID 2284012);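 also: cells exposed to compound for six hours; intended direction is loss of nuclei count meaning fewer cells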
Method in brief: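 Cell count from high-content imaging of Hoechst-labeled nuclei serves as viability/growth readout. Chemicals were applied to MCF-7 cells in eight concentrations for six hours, with fitting in both directions relative to DMSO.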

[8] = CCTE_Harrill_HTTr_Viability_MCF7: CCTE's 6-hour Cell Viability Assessment for the High-Throughput Transcriptomics (HTTr) Platform, in MCF-7 cells cultured in DMEM + 10% fetal bovine serum, Harrill Lab (AID 2284010; active = hit-call score of the fitted dose curve at least 0.9, where 1 is the maximum; inactive = score below 0.9)
Method in brief: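 Propidium iodide exclusion, imaged by high-content analysis, gauged viability after a six-hour exposure across eight concentrations. Cells were MCF-7 grown in DMEM with 10% fetal bovine serum; fits run in both directions against DMSO.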

[9] = CCTE_Mundy_HCI_Cortical_Synap_Neur_Matur_BPCount: CCTE's Synaptogenesis and Neurite Maturation Assay in rat cortical cells for Branch Point Count, Mundy Lab (AID 2284211; active = hit-call score of the fitted dose curve at least 0.9, where 1 is the maximum; inactive = score below 0.9)
Method in brief: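 HCI read-out of branch points from MAP2/synaptophysin/Hoechst immunofluorescence; rat cortical cultures, AraC DIV 5, dosing DIV 7, fixed DIV 12; fit in positive direction vs DMSO baseline.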

[10] = CCTE_Mundy_HCI_Cortical_NOG_NeuriteCount: CCTE's Neurite Outgrowth Assay in rat cortical cells for Neurite Count, Mundy Lab (AID 2284212; active = hit-call score of the fitted dose curve at least 0.9, where 1 is the maximum; inactive = score below 0.9;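 also: cells fixed about two days after chemical exposure began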)
Method in brief: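 Rat cortical primary cells; compound added 2 h post-plating, 1/10 dilution of working solution. Anti-betaIII-tubulin/AF488 ICC; ArrayScan neurite count vs DMSO.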

[11] = CCTE_Mundy_HCI_Cortical_Synap_Neur_Matur_NeuriteCount: CCTE's Synaptogenesis and Neurite Maturation Assay in rat cortical cells for Neurite Count, Mundy Lab (AID 2284222; active = hit-call score of the fitted dose curve at least 0.9, where 1 is the maximum; inactive = score below 0.9)
Method in brief: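 Primary rat cortical cells were plated, treated with AraC at DIV 5, then exposed to chemicals from DIV 7 through DIV 12. After fixation and immunostaining for MAP2 and synaptophysin, imaging quantified neurites, with DMSO as the negative control.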

[12] = CCTE_Mundy_HCI_hNP1_Pro_ResponderAvgInten: CCTE's Proliferation Assay in human neuroprogenitor cells, Mundy Lab (AID 2284224);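 also: human neural progenitor cells hNP1 derived from WA09 embryonic stem cells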
Method in brief: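 Human neuroprogenitors (hNP1, WA09 lineage) receive test chemical after 40 to 44 hours of attachment. A four-hour BrdU pulse begins twenty hours later, followed by fixation and high content imaging; signal is referenced to DMSO controls.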

[13] = CCTE_Mundy_HCI_Cortical_NOG_NeuronCount: CCTE's Neurite Outgrowth Assay in rat cortical cells for Neuron Count, Mundy Lab (AID 2284236);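 also: neurons counted by imaging betaIII-tubulin and Hoechst stained cortical cells; cells exposed to compound for about 48 hours before fixation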
Method in brief: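 Read-out: neuron number by high-content imaging of betaIII-tubulin (Alexa Fluor-488) and Hoechst-labelled rat primary cortical cells.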

[14] = CCTE_Mundy_HCI_Cortical_NOG_BPCount: CCTE's Neurite Outgrowth Assay in rat cortical cells for Branch Point Count, Mundy Lab (AID 2284237; active = hit-call score of the fitted dose curve at least 0.9, where 1 is the maximum; inactive = score below 0.9;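 as to AC50: branch points counted about two days after chemical exposure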)
Method in brief: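 Measured 50.33 h after dosing, this morphology endpoint uses rat primary cortical cultures labelled for betaIII-tubulin. Branch points are quantified by high-content imaging, with DMSO as negative control and baseline.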

[15] = CCTE_Mundy_HCI_Cortical_Synap_Neur_Matur_NeuronCount: CCTE's Synaptogenesis and Neurite Maturation Assay in rat cortical cells for Neuron Count, Mundy Lab (AID 2284242);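 as to AC50: hits reduce neuron count versus DMSO baseline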
Method in brief: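 Neuron counts come from automated high-content imaging of Hoechst nuclei and MAP2/synaptophysin immunostaining at DIV 12, with loss of signal judged against DMSO. Cultures of rat cortical cells had glial growth arrested by AraC at DIV 5; chemical exposure began DIV 7.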

[16] = CCTE_Mundy_HCI_iCellGluta_NOG_NeuriteLength: CCTE's Neurite Outgrowth Assay in iCellGluta cells for Neurite Length, Mundy Lab (AID 2284318)
Method in brief: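 Automated high-content imaging of betaIII-tubulin (Alexa Fluor-488) and Hoechst-stained cells gave neurite length, normalized to the DMSO baseline.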

[17] = IUF_NPC1_cytotoxicity_72hr: Cytotoxicity Assessment at 72 hours in the Leibniz Research Institute for Environmental Medicine (IUF) Neural Progenitor Cell Proliferation Assay (NPC1) (AID 2284332);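 also: rising LDH signal means more cytotoxicity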
Method in brief: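 Cytotoxicity by LDH membrane-integrity assay on medium supernatants, fluorescence via resazurin reduction, after 3-day single exposure of primary hNPC spheres at 37C, pH 7.2-7.6 with growth factors. Fitted upward against baseline.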

[18] = CCTE_Mundy_HCI_iCellGluta_NOG_NeuronCount: CCTE's Neurite Outgrowth Assay in iCellGluta cells for Neuron Count, Mundy Lab (AID 2284340);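 also: cells fixed about 48 h after compound addition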
Method in brief: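 Neuron count read by automated high-content imaging of Hoechst 33342 and betaIII-tubulin/Alexa Fluor-488 labelling in human iPSC glutamatergic neurons. Activity fitted relative to DMSO.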

[19] = CCTE_Mundy_HCI_iCellGluta_NOG_NeuriteCount: CCTE's Neurite Outgrowth Assay in iCellGluta cells for Neurite Count, Mundy Lab (AID 2284342);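 also: chemical exposure about 48 hours starting 2 hours after plating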
[20] = CCTE_Mundy_HCI_hNP1_CellTiter: CCTE's Cell Titer-Glo 2 Assay in human neuroprogenitor cells for Viability, Mundy Lab (AID 2284241);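 as to AC50: a hit is a drop in ATP luminescence versus DMSO meaning reduced viability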
Method in brief: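 Measures ATP content in human neural progenitors derived from WA09 embryonic cells. Read-out at 26.5 hours after dosing, with DMSO serving as the negative control and baseline.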

Measured: AC50

[Cl-].[Cl-].[Cl-].[Gd+3]
inactive: [1]

C[n+]1ccc(-c2ccccc2)cc1
inactive: [2] | [3] | [5] | [6]
active: [4] 2.69 µM

Cc1cc(N)ccc1N
inactive: [1] | [7]

COCCOC(C)=O
inactive: [8] | [7]

ClC=C(Cl)CCl
inactive: [1]

CC1(C)C(C=C(Cl)c2ccc(Cl)cc2)C1C(=O)OC(C#N)c1ccc(F)c(Oc2ccccc2)c1 (stereo not drawn)
active: [9] 50 µM | [10] 39.1 µM | [14] 23.5 µM | [16] 67.3 µM | [19] 74.1 µM
inactive: [11] | [12] | [13] | [15] | [5] | [17] | [18]

CCOP(=S)(OCC)SCS(=O)C(C)(C)C (stereo not drawn)
not listed: [1] | [2] | [3] | [4] | [7] | [8] | [13] | [15]
inactive: all other assays above

CCCCOC(=O)N(C)SN(C)C(=O)Oc1cccc2c1OC(C)(C)C2
inactive: [8] | [1] | [7]

O=C(O)CCCOC(=O)c1ccccc1C(=O)O
inactive: [7]

C=C1C(=O)N[C@H](C)C(=O)N[C@H](CC(C)C)C(=O)N[C@@H](C(=O)O)[C@H](C)C(=O)N[C@@H](CCCN=C(N)N)C(=O)N[C@@H](/C=C/C(C)=C/[C@H](C)[C@H](Cc2ccccc2)OC)[C@H](C)C(=O)N[C@@H](C(=O)O)CCC(=O)N1C (R[Adda][d(γGlu)][NMeDha][dA][dL][dAsp(3S-Me)]-OH; lactam N-7)
inactive: [8] | [1] | [7]

O=c1[nH]c2c(c(=O)n1C1CCCCC1)CCC2
inactive: [1] | [7]

Clc1c(Cl)c(Cl)c2c(c1Cl)Oc1c(Cl)c(Cl)c(Cl)c(Cl)c1O2
inactive: [8] | [1]

[Cl-].[Cl-].[Cl-].[Pr+3]
inactive: [8] | [1]

CCOP(=O)(OCC)OC(Cl)C(Cl)(Cl)Cl (stereo not drawn)
active: [9] 79.5 µM | [15] 9.85 µM
inactive: [10] | [11] | [12] | [13] | [14] | [6] | [16] | [17] | [18] | [19]

O=C(O)CNCP(=O)(O)O
inactive: [12] | [13]

CP(=O)(O)CCC(N)C(=O)O (stereo not drawn)
inactive: [2] | [3] | [4] | [6] | [17]

COP(=O)(OC)SCN1C(=O)c2ccccc2C1=O
active: [16] 50.5 µM
not listed: [1] | [2] | [3] | [4] | [7] | [8] | [15] | [20]
inactive: all other assays above

CC(C)(C)OOC(C)(C)C#CC(C)(C)OOC(C)(C)C
inactive: [8] | [1] | [7]

Clc1cc(Cl)c(-c2cc(Cl)c(Cl)c(Cl)c2Cl)cc1Cl
inactive: [2] | [3]
active: [4] 14.2 µM

CN1CC=C(c2ccccc2)CC1
inactive: [2] | [3] | [4]

C=CCN1CC[C@]23c4c5ccc(O)c4O[C@H]2C(=O)CC[C@@]3(O)[C@H]1C5
inactive: [9] | [10] | [11] | [13] | [14] | [20]

[CH3][Sn]([CH3])([CH3])[Cl]
active: [2] 18.8 µM | [3] 3.1 µM | [4] 2.5 µM

CC(C)CC(C)c1sccc1NC(=O)c1cn(C)nc1C(F)(F)F (stereo not drawn)
active: [4] 73.1 µM | [5] 5.68 µM
inactive: [2] | [3] | [6] | [17]

[CH3][Sn]([CH3])[CH3]
inactive: [13]
active: [15] 1.67 µM

C[C@@]1(CO)[C@H](O)CC[C@@]2(C)[C@H]1CC[C@H]1C[C@@H]3C[C@@]12CC[C@]3(O)CO
inactive: [12]

O.O.O.O.O.[Cd+2].[Cd+2].[Cl-].[Cl-].[Cl-].[Cl-]
active: [13] 76.6 µM | [15] 1.24 µM
inactive: [12]

C[C@H](N)Cc1ccccc1
inactive: [9] | [10] | [11] | [13] | [14] | [20]
active: [15] 0.0436 µM

O=C1N[C@@H]2C(=C[C@H](O)[C@@H](O)[C@H]2O)c2cc3c(c(O)c21)OCO3
inactive: [17]
active: [2] 0.0303 µM | [3] 0.0327 µM | [4] 0.0456 µM | [5] 0.0121 µM | [6] 0.00933 µM

CC1(C)C(C=C(Cl)Cl)[C@H]1C(=O)O[C@H](C#N)c1cccc(Oc2ccccc2)c1 (stereo partly drawn)
inactive: [2] | [3] | [4] | [6] | [17]
active: [5] 1 µM

CC1(C)[C@H](C=C(Cl)Cl)[C@H]1C(=O)OCc1c(F)c(F)cc(F)c1F
inactive: [17]
active: [9] 9.4 µM | [10] 80.1 µM | [11] 11.9 µM | [12] 22 µM | [13] 50 µM | [14] 81.1 µM | [20] 23.2 µM | [15] 8.94 µM | [16] 18.1 µM | [18] 21.7 µM | [19] 19.9 µM

O=[As](O)(O)O
active: [2] 4.31 µM | [3] 1.4 µM | [4] 74.5 µM
